Test results from PubChem BioAssay.
Active and inactive are the calls of the source.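 How the source made its calls, unless noted: active means visual image review flags a hit and inhibition of aggregation exceeds 20%; inconclusive means visual hit but inhibition at or below 20%; inactive means no hit on visual image review.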

Legend:
[1] = inhibitors of TNFa-induced NFkB p65 translocation, primary screen, imaging, HUVEC, MLSMR starter and 10KST1 sets (AID 438;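 active means inhibition above 20% together with a positive visual image hit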;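 further: compound added about 3h40 before a 20 min TNFalpha stimulation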;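 on inhibition: signal is the nuclear over cytoplasmic p65 intensity ratio per well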); settings: HUVEC TNFa-induced p65 nuclear translocation; cell count: measured here: nuclei count (cytotoxicity indicator), at 2.08 µM; inhibition: at 2 µM, stronger effect = higher value, 0% TNFa-plus-vehicle, 100% no-TNFa wells
[2] = reduction of polyQ htt aggregates in cells – imaging, exon1htt(103Q)mCFP cells, high-content imaging, primary screen (AID 483); settings: exon1htt(103Q)mCFP cell line, aggregate imaging, at 2 µM; inhibition of aggregation: stronger effect = higher value; nuclei count: measured here: cell count, toxicity;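 further: compound exposure lasted 3 days before fixation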;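 on nuclei count: percent of the per-plate median nuclei count of sample wells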
[3] = endothelial E-selectin expression blockers – imaging, HUVEC, immunofluorescence, MLSMR starter and 10KST1 sets, primary screen (AID 487;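 active means visually confirmed hit in the image check and inhibition above 20%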;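 on inhibition: signal is fraction of cell area covered by stained E-selectin grains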;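 on nuclei count: 100% = median nuclei count of all wells on the same plate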); settings: HUVEC TNFalpha-induced E-selectin immunofluorescence imaging, at 2 µM; inhibition: stronger effect = higher value; nuclei count: measured here: cell number, toxicity
[4] = molecular target: Voltage-gated potassium channel subunit beta-2 (Rattus norvegicus) (UniProt P62483); assay: inhibitors of rat Kvbeta2 reductase activity – biochemical, NADPH fluorescence, primary screen (AID 622;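 active means fluorescence slope higher than the sample average by over 3 SD, cut at about -0.22 in these data, passing the limit was not always enough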;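 further: slope of raw intensity against log time taken from 70 to 1610 s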); settings: recombinant KvBeta, 4-cyanobenzaldehyde reduction, at 10 µM, stronger effect = higher value
Voltage-gated potassium channel subunit beta-2 (Rattus norvegicus), sequence (P62483 whole entry, looked up): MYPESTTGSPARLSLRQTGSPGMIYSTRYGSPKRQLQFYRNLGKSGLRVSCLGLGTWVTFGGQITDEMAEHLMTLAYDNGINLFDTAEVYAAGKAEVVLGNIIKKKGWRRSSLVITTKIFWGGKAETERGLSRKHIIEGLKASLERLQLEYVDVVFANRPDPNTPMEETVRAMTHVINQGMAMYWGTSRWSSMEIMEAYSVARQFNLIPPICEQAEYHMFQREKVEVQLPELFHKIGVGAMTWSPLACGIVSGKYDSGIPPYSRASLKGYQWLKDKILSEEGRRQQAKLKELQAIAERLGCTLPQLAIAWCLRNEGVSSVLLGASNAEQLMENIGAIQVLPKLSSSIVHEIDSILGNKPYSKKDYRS

[5] = molecular target: Voltage-gated potassium channel subunit beta-2 (Rattus norvegicus) (UniProt P62483); assay: enhancers of rat Kvbeta2 NADPH turnover – biochemical, NADPH fluorescence, primary screen (AID 623;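 active means NADPH fluorescence slope more negative than the mean of all samples by about 3 SD, 99.7% confidence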;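 further: fluorescence intensity change per second fitted from 20 to 320 s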); settings: Recombinant KvBeta, NADPH fluorescence decrease slope, 10 min; at 10 µM; stronger effect = lower value
[6] = molecular target: Alpha-2C adrenergic receptor (Homo sapiens) (UniProt P18825); assay: compounds altering alpha2C-coupled GIRK flux – cell-based, HEK293 alpha2C/GIRK1/2, thallium flux, primary screen (AID 624;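 active means fluorescence slope after compound addition differing from the mean of all screened samples at 99.7% confidence, in either direction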;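 further: slope of fluorescence ratio to pre-addition baseline per second over 15 to 24 s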); settings: thallium flux BTC fluorescence, at 10 µM, actives lie on both sides
Alpha-2C adrenergic receptor (Homo sapiens), sequence (P18825 whole entry, looked up): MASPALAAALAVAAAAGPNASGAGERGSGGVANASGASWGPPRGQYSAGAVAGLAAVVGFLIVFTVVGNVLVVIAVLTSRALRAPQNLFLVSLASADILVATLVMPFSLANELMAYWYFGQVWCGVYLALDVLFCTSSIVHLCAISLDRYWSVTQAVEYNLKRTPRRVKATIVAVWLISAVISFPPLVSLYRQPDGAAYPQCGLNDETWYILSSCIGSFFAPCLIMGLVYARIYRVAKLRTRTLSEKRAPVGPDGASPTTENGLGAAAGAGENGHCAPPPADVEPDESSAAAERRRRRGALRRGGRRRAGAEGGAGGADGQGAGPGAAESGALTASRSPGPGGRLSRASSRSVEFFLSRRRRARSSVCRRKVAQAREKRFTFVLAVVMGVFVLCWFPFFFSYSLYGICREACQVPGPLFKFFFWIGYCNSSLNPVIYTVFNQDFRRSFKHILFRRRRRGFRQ

[7] = blockers of RIG-like receptor reporter activation – cell-based, Sendai virus stimulus, luciferase, 10K MLSCN set, TLR/RLR signaling modifier project, primary screen (AID 602276;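 active means inhibition at or above 50% at 10 µM; inactive means inhibition below 50%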;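 further: firefly luciferase from ISG56 promoter only with Renilla not read in this screen; 0% = Sendai virus plus DMSO and 100% = medium plus DMSO without virus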); settings: HEK293 RL24 IRF3 luciferase reporter, at 10 µM, stronger effect = higher value
[8] = TLR3 IRF3 reporter activation blockers – cell-based, poly I:C stimulus, luciferase, 10K MLSCN set, primary screen (AID 602277;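 active means inhibition of the reporter signal at or above 50%; inactive means inhibition below 50%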); settings: HEK293-TLR3 RL24 IRF3 luciferase reporter, at 10 µM, stronger effect = higher value

Structure (SMILES) | cell count [1] | inhibition [1] | inhibition of aggregation [2] | nuclei count [2] [%] | inhibition [3] | nuclei count [3] [%] | fluorescence slope [4] | NADPH fluorescence slope [5] | slope [6] | inhibition [7] | inhibition [8]
O=C(C1CCCN(S(=O)(=O)c2cccnc2)C1)N1CCn2c1nc1ccccc12 (configuration not stated) | 639 | -11.6% (inactive) | -20.6% (inactive) | 112 | -57.5% (inactive) | 107 | -0.595 (inactive) | -2.6e-05 (inactive) | 0.00573 (inactive) | -7.64% (inactive) | -1.49% (inactive)
CCOC(=O)N1CCC(NC(=O)C2CCN(S(=O)(=O)c3cccc4cccnc34)CC2)CC1 | 595 | 1.8% (inactive) | -71.5% (inactive) | 11.3 | 9.6% (inactive) | 107 | -0.558 (inactive) | -2.8e-05 (inactive) | 0.00729 (inactive) | 12% (inactive) | 35.6% (inactive)
O=C(c1ccc(-c2ccccc2)cc1)N1CCC(C(=O)N2CCCC2)CC1 | 237 | -4.7% (inactive) | 0.5% (inactive) | 91.7 | -17.6% (inactive) | 101 | -0.388 (inactive) | -5.3e-05 (inactive) | 0.00472 (inactive) | 16% (inactive) | 8.25% (inactive)
CN(C)c1ccc(NC(=O)Cn2cc3c(n2)CCCC3)cc1 | 757 | -11% (inactive) | 17.1% (inactive) | 101 | -27.2% (inactive) | 103 | -0.406 (inactive) | -4.3e-05 (inactive) | 0.00475 (inactive) | -2.34% (inactive) | -8.59% (inactive)
Cc1ccc(S(=O)(=O)NCC(=O)N(CC(=O)NCc2ccccc2)CC2CCCO2)cc1 (configuration not stated) | 341 | -16.5% (inactive) | 14.8% (inactive) | 107 | -31.2% (inactive) | 170 | -0.599 (inactive) | 1.2e-05 (inactive) | 0.00602 (inactive) | 12.2% (inactive) | 15.3% (inactive)
Cc1cccc(N2CCN(C(=O)C3CCCN(S(=O)(=O)c4cnc[nH]4)C3)CC2C)c1 (configuration not stated) | 387 | 1.7% (inactive) | -14% (inactive) | 107 | -11.9% (inactive) | 122 | -0.438 (inactive) | 1.5e-05 (inactive) | 0.00647 (inactive) | 6.53% (inactive) | 17.4% (inactive)
CCn1cc(C(=O)N=c2sc3ccccc3n2C)c(=O)c2ccc(C)nc21 | 450 | 3.7% (inactive) | -5.2% (inactive) | 107 | -27.5% (inactive) | 97.3 | -0.361 (inactive) | -6.4e-05 (inactive) | 0.00595 (inactive) | 6.49% (inactive) | 23% (inactive)
CCc1cc2c(CN3CCN(CCO)CC3)cc(=O)oc2cc1O | 396 | 1.3% (inactive) | -12.5% (inactive) | 102 | -34.5% (inactive) | 60.8 | -0.0121 (active) | 1.7e-06 (inactive) | 0.00408 (inactive) | 17.8% (inactive) | 27% (inactive)
O=C(CN1CCCC1)Nc1ccc(NC(=O)Nc2ccccc2)cc1 | 433 | -5.7% (inactive) | 8.5% (inactive) | 96.4 | -132% (inactive) | 215 | -0.433 (inactive) | 7.1e-05 (inactive) | 0.00831 (inactive) | -33.7% (inactive) | -54.6% (inactive)
CN(c1ccccc1)S(=O)(=O)c1ccc(C(=O)OCC(=O)N2CCOCC2)cc1 | 420 | -5.7% (inactive) | 8.2% (inactive) | 92.9 | 0.3% (inactive) | 105 | -0.583 (inactive) | -6.4e-05 (inactive) | 0.00565 (inactive) | 11.4% (inactive) | 22% (inactive)
O=C1CCCC(O)=C1C=Nc1ccc2c(c1)oc1ccccc12 | 403 | 1.7% (inactive) | -0.4% (inactive) | 95.2 | 24.8% (inactive) | 106 | -0.09 (active) | 1.4e-05 (inactive) | 0.00678 (inactive) | -23% (inactive) | -100% (inactive)
N#Cc1nc(-c2ccco2)oc1N1CCN(c2cccc(Cl)c2)CC1 | 744 | -7.5% (inactive) | 20.8% (inactive) | 123 | -75.1% (inactive) | 109 | -0.334 (inactive) | 2.4e-05 (inactive) | 0.00657 (inactive) | 8.62% (inactive) | -3.74% (inactive)
COCCNC(=O)C(c1ccc(C)o1)N(Cc1ccc(F)cc1)C(=O)Cn1nnc2ccccc21 (configuration not stated) | 591 | -8.1% (inactive) | -12.2% (inactive) | 121 | 12.3% (inactive) | 108 | -0.381 (inactive) | -7.3e-05 (inactive) | 0.00726 (inactive) | 9.7% (inactive) | 24.6% (inactive)
CCOC(=O)CCc1c(C)nc2cc(-c3ccc(F)cc3)[nH]n2c1=O | 249 | -7.1% (inactive) | 3% (inactive) | 85 | -8.7% (inactive) | 107 | -0.457 (inactive) | -3.9e-05 (inactive) | 0.00335 (inactive) | -3.01% (inactive) | 22.2% (inactive)
CC1(C)CC(=O)CC(=Nc2ccc(C(=O)O)cc2)C1 | 487 | 4.2% (inactive) | 10.3% (inactive) | 89.1 | 2.7% (inactive) | 112 | -0.497 (inactive) | -5.1e-05 (inactive) | 0.0073 (inactive) | 6.49% (inactive) | 42.2% (inactive)
CS(=O)(=O)N1CCCC(C(=O)NCCCN2CCC(Cc3ccccc3)CC2)C1 (configuration not stated) | 679 | -2% (inactive) | 15.3% (inactive) | 89.6 | -139% (inactive) | 111 | -0.602 (inactive) | 2e-05 (inactive) | 0.00628 (inactive) | -7.21% (inactive) | -4.47% (inactive)
CC(=O)c1ccccc1OCCn1nnc(-c2ccc(C)cc2)n1 | 556 | -13.7% (inactive) | -20.1% (inactive) | 106 | -24.2% (inactive) | 109 | -0.487 (inactive) | -5.6e-05 (inactive) | 0.0055 (inactive) | 12.9% (inactive) | 14% (inactive)
O=C(c1ccc(CNS(=O)(=O)c2cccc(C(F)(F)F)c2)cc1)N1CCOCC1 | 237 | 11.8% (inactive) | -1.6% (inactive) | 80 | 14.7% (inactive) | 97.4 | -0.387 (inactive) | -3.8e-05 (inactive) | 0.00478 (inactive) | 14.8% (inactive) | 16.9% (inactive)
COc1ccc(C(=O)CN2C3=NCCCN3c3ccccc32)cc1OC | 335 | -3.1% (inactive) | -14.2% (inactive) | 76.5 | 22.7% (inactive) | 93.6 | -0.475 (inactive) | -4.1e-05 (inactive) | 0.00312 (inactive) | 10.4% (inactive) | 28.8% (inactive)
COc1cccc(N2CCN(CC(=O)Nc3nnc(-c4ccccc4)s3)CC2)c1 | 417 | 0.2% (inactive) | 2.3% (inactive) | 105 | -120% (inactive) | 118 | -0.472 (inactive) | 8.2e-07 (inactive) | 0.00594 (inactive) | 16% (inactive) | 22% (inactive)
CCCS(=O)(=O)N1CCN(C(=O)c2cccs2)CC1 | 559 | 7.2% (inactive) | 5.4% (inactive) | 91 | -58.9% (inactive) | 102 | -0.622 (inactive) | -3.8e-05 (inactive) | 0.00496 (inactive) | 13.1% (inactive) | 3.31% (inactive)
COc1cc(-n2nc(C)c3c2OC(N)=C(C#N)C3c2ccccc2)c(Cl)c(Br)c1O (configuration not stated) | 490 | -1.6% (inactive) | 2.1% (inactive) | 71.4 | -8.7% (inactive) | 108 | -0.397 (inactive) | -3.5e-05 (inactive) | 0.00309 (inactive) | 18.2% (inactive) | 14.7% (inactive)
COC(=O)CNc1nc(C2CC2)nc2c1nnn2Cc1ccccc1Cl | 459 | 8.3% (inactive) | -0.3% (inactive) | 83.5 | 16.5% (inactive) | 97.5 | -0.479 (inactive) | -0.000128 (inactive) | 0.00514 (inactive) | 18.2% (inactive) | 17.8% (inactive)
Cc1cccc(-n2ncc3c(NCCCO)ncnc32)c1 | 840 | 2.3% (inactive) | -32% (inactive) | 101 | -2.8% (inactive) | 107 | -0.582 (inactive) | -1.5e-05 (inactive) | 0.00564 (inactive) | -58.8% (inactive) | -193% (inactive)
Cc1cc2ncn(C(=O)c3c(-c4ccccc4)noc3C)c2cc1C | 202 | -15.9% (inactive) | -7.9% (inactive) | 85.7 | 25.9% (inactive) | 99.7 | -0.433 (inactive) | -2.6e-06 (inactive) | 0.00548 (inactive) | 5.72% (inactive) | 18.2% (inactive)
CC(=O)NC(CCS(C)(=O)=O)C(=O)Nc1cccc(C)c1 (configuration not stated) | 600 | 8.7% (inactive) | 2.5% (inactive) | 110 | 21.6% (inactive) | 95.7 | -0.579 (inactive) | 1.1e-05 (inactive) | 0.00598 (inactive) | -14.8% (inactive) | -1.13% (inactive)
COc1ccc(S(=O)(=O)N(C)C2CCN(C)CC2)cc1 | 843 | -2.3% (inactive) | -6.3% (inactive) | 128 | -73.5% (inactive) | 114 | -0.548 (inactive) | -5.5e-05 (inactive) | 0.00699 (inactive) | 7.34% (inactive) | 43.8% (inactive)
